The values that follow come from PubChem BioAssay.

Calls of active or inactive are those of the source. Unless noted, no rule for the calls is given here.

For assay [1], the system named is XIP peptide (Xip251-270) binding. Nature of the assay: small-molecule binders of XIP peptide, primary screen, biochemical, small-molecule microarray, fluorescence 635/667 nm, 0.1 µg/mL protein (AID 1182). The note with it: fluorescent protein binding, 635 nm, higher = more signal, called active from +8 up or from −8 down.
Another assay concerns XIP peptide (Xip251-270). Nature of the assay: small-molecule binders of XIP peptide, primary screen, biochemical, small-molecule microarray, fluorescence 635/667 nm, 0.5 µg/mL protein (AID 1183). The note with it: small-molecule microarray binding, fluorescence 635 nm; higher = more signal.
Assay [2] is described as follows: Plasmodium falciparum growth inhibition, primary screen, strain 3D7, DAPI fluorescence, 100 nL (AID 1184).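 Also: parasites grown inside human red blood cells in medium with human serum.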 The note with it: P. falciparum 3D7 growth, 3 d, higher = more signal.
The target in assay [3] is Homeobox protein Hox-A13 (Mus musculus) (UniProt Q62424). Nature of the assay: inhibitors of HoxA13-DNA binding, primary screen, biochemical, fluorescence polarization, labeled oligonucleotide (AID 1185). The note with it: 15 min, higher = more signal, called active from +8 up or from −8 down.
Sequence of Homeobox protein Hox-A13 (Mus musculus) (Q62424 whole entry, looked up): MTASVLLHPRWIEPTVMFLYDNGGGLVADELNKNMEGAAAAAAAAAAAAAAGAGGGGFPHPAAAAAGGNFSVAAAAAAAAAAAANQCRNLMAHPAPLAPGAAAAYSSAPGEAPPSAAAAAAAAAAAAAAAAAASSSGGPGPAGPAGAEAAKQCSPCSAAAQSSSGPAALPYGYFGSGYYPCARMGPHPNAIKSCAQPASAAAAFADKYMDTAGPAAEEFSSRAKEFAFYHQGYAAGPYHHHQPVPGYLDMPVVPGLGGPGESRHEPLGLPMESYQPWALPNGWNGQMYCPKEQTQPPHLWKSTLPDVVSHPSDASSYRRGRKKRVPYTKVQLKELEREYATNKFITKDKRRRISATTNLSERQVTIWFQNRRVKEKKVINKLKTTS
Assay [4] can be described thus: inhibitors of hydroxyurea-induced Chk1 phosphorylation, primary screen, imaging, HeLa, phospho-Chk1 antibody, percent positive cells (AID 1186). The note with it: hydroxyurea-induced phospho-Chk1 immunofluorescence imaging, higher = more signal.
Assay [5] in a line: inhibitors of hydroxyurea-induced Chk1 phosphorylation, primary screen, imaging, HeLa, phospho-Chk1 nuclear intensity (AID 1187). The note with it: hydroxyurea-induced phospho-Chk1 immunofluorescence imaging, higher = more signal.

Turning to `CN1C=C(C(=O)OCCS(C)(=O)=O)C(C(=O)OCCS(C)(=O)=O)=CC(c2ccc(CO)cc2)=CC1C1CC1` (configuration not stated), the composite z-score in assay [1] was 0.943 (inactive); in the assay with XIP peptide (Xip251-270), -0.452. Moreover, the z-score was -2.35 in assay [2], -5.4 (inactive) in assay [3], -1.15 (inactive) in assay [4] and 0.15 (inactive) in assay [5].

Turning to `NC(=O)[C@@H]1[C@H]2C(=O)O[C@H](c3ccccc3)[C@H](c3ccccc3)N2[C@H](c2ccc(O)cc2)[C@@]12C(=O)Nc1ccccc12`, the composite z-score in assay [1] was 0.138 (inactive); in the assay with XIP peptide (Xip251-270) it was 0.507. Further, the z-score in assay [2] was -1.28; in assay [3] it was -5.09 (inactive); in assay [4], -0.0838 (inactive); in assay [5], -0.0447 (inactive).

With `COC(=O)C(CC#Cc1ccc2c(c1)[C@]1(C(=O)N2)[C@H](C(=O)Nc2nc3ccccc3s2)[C@H]2C(=O)O[C@H](c3ccccc3)[C@H](c3ccccc3)N2[C@@H]1c1ccc(O)cc1)C(=O)OC`, the composite z-score is 0.297 (inactive) in assay [1] and 0.794 in the assay with XIP peptide (Xip251-270). For the same molecule, the z-score is -1.89 in assay [2], -0.424 (inactive) in assay [3], -0.558 (inactive) in assay [4] and -1.09 (inactive) in assay [5].

As for `NC(=O)NCC#Cc1ccc2c(c1)[C@]1(C(=O)N2)[C@H](C(N)=O)[C@H]2C(=O)O[C@H](c3ccccc3)[C@H](c3ccccc3)N2[C@@H]1c1ccc(O)cc1`, the composite z-score in assay [1] was 1.49 (inactive); in the assay with XIP peptide (Xip251-270), 0.109. Further, the z-score in assay [2] is -0.19; in assay [3], -5.36 (inactive); in assay [4], 0.0619 (inactive); in assay [5] it was 0.044 (inactive).

For `CCCc1cc2c(n1Cc1cc(F)cc(F)c1)C(C)C1CN(C(=O)c3ccccc3)C(C)(C(=O)OC)C21` (configuration not stated), the composite z-score was 0.264 (inactive) in assay [1] and -0.0681 with XIP peptide (Xip251-270). Moreover, the z-score in assay [2] was -1.32; in assay [3] it was -2.41 (inactive); in assay [4], 0.789 (inactive); in assay [5], 0.0213 (inactive).

In the case of `COc1cc2c(cc1O)C(c1cccs1)N(C)CC2` (configuration not stated), the composite z-score in assay [1] is -0.721 (inactive); in the assay with XIP peptide (Xip251-270), 0.594. Besides, the z-score in assay [2] was -1.12; in assay [3] it was -3.91 (inactive); in assay [4], -0.428 (inactive); in assay [5] it was -0.628 (inactive).

As for `CC(C)c1ccc(NN2C(C(O)c3ccc(B(O)O)cc3)C=CC3C(=O)N(c4ccccc4)C(=O)C32)cc1` (configuration not stated), the composite z-score was 1.04 (inactive) in assay [1] and 0.665 in the assay with XIP peptide (Xip251-270). The z-score in assay [2] is 0.101; in assay [3], -4.18 (inactive); in assay [4], -0.337 (inactive); in assay [5] it was -0.659 (inactive).

Turning to `COc1cc(NN2C(C(O)c3ccco3)C=CC3C(=O)N(c4ccccc4)C(=O)C32)cc(OC)c1OC` (configuration not stated), the composite z-score is 0.318 (inactive) in assay [1] and 0.737 in the assay with XIP peptide (Xip251-270). The z-score in assay [2] was -0.372; in assay [3] it was -3.83 (inactive); in assay [4], 0.153 (inactive); in assay [5], -0.416 (inactive).

For `COc1ccc(CCNC(=O)[C@@]2(Sc3ccc(C)cc3)CC(=O)N(C(C)C)[C@@H]2c2ccc(CO)cc2I)cc1`, the composite z-score is 0.427 (inactive) in assay [1] and 0.368 in the assay on XIP peptide (Xip251-270). The z-score in assay [2] is -1.01; in assay [3] it was -2.89 (inactive); in assay [4] it was 0.332 (inactive); in assay [5], 0.404 (inactive).

For `COc1ccc(CCNC(=O)[C@@]2(Sc3ccc(C)cc3)CC(=O)N(C3Cc4ccccc4C3)[C@@H]2c2ccc(CO)cc2I)cc1`, the composite z-score in assay [1] is -0.0449 (inactive); with XIP peptide (Xip251-270), 0.81. The z-score in assay [2] is -0.725; in assay [3] it was -2.4 (inactive); in assay [4] it was 0.136 (inactive); in assay [5], 0.684 (inactive).

Turning to `C[N+](C)(C)CCCCCCNC(=O)[C@@H]1C[C@@H]2C(=O)N[C@@H](Cc3ccccc3)C(=O)N2[C@@H]1c1cccc(OCCO)c1`, the composite z-score is 0.694 (inactive) in assay [1] and 0.814 in the assay on XIP peptide (Xip251-270). Moreover, the z-score in assay [2] was -0.145; in assay [3], -4.83 (inactive); in assay [4], -0.362 (inactive); in assay [5] it was -0.398 (inactive).

On to `CCC[C@@H]1C[C@@]1(CCC)[C@@H](NS(=O)(=O)c1cccc2cccnc12)c1ccc(Cl)cc1`, for which the results for the composite z-score (in assay [1]; in the assay with XIP peptide (Xip251-270)) were 0.0535 (inactive) and -0.271, respectively. In addition, the z-score in assay [2] is -0.586; in assay [3] it was -0.392 (inactive); in assay [4], 0.555 (inactive); in assay [5] it was 0.618 (inactive).

For the molecule `COC(=O)[C@H](Cc1ccccc1)N1CC2=C[C@@H](C3CC3)n3c(=O)n(C)c(=O)n3[C@H]2[C@@H]1[C@@H](O)Cc1ccccc1`, the composite z-score in assay [1] is 0.475 (inactive); in the assay on XIP peptide (Xip251-270) it was 0.259. The z-score was -0.863 in assay [2], -7.37 (inactive) in assay [3], 0.183 (inactive) in assay [4] and 1.5 (inactive) in assay [5].

On to `O=C1C[C@@](C(=O)NCC(F)(F)F)(c2ccc([N+](=O)[O-])cc2)[C@@H](c2ccc(CO)cc2I)N1C1CCCCC1`, for which the results for the composite z-score (in assay [1]; in the assay with XIP peptide (Xip251-270)) were 0.469 (inactive) and 0.778, respectively. The z-score is -1.26 in assay [2], -4.99 (inactive) in assay [3], -0.171 (inactive) in assay [4] and 0.187 (inactive) in assay [5].

As for `[N-]=[N+]=Nc1ccccc1[C@@H]1OC(c2ccc(OCCCO)cc2)=N[C@]1(Cc1ccccc1)C(=O)N1CCOCC1`, the figures for the composite z-score (in assay [1]; in the assay on XIP peptide (Xip251-270)) were 0.665 (inactive) and 0.632, respectively. The z-score in assay [2] is -2.32; in assay [3], -4.82 (inactive); in assay [4], -0.208 (inactive); in assay [5], -0.0135 (inactive).

As to `CC1CC/C=C\[C@H]2OC34C=CCN(C(C)(C)C)C(=O)[C@H]3N(C(C)CO)C(=O)[C@@H]4C2C(=O)O1` (some centres not stated), the values for the composite z-score (in assay [1]; in the assay with XIP peptide (Xip251-270)) were -0.323 (inactive) and -1.08, respectively. The z-score in assay [2] was 0.0549; in assay [3], -5.51 (inactive); in assay [4] it was 0.714 (inactive); in assay [5] it was -0.0558 (inactive).

For the molecule `C=C(CCCC)/C(=C/C[C@H](OC(C)=O)c1ccccc1OCCO)c1cc(C(=O)OC)ccc1OC`, the composite z-score in assay [1] is 0.0757 (inactive); in the assay with XIP peptide (Xip251-270), -0.167. The z-score is -2.66 in assay [2], -3.55 (inactive) in assay [3], -0.836 (inactive) in assay [4] and -0.714 (inactive) in assay [5].
